From the supplement of paper PMC11732987, “Enantioselective OTUD7B fragment discovery through chemoproteomics screening and high-throughput optimisation” (Communications Chemistry, 2025)

Experiments:
Experiment in all cases: log2 ratio of Biotin-Ahx-Ub-VS probe labelling (fragment/DMSO); higher = less target engagement (more negative = stronger competition), active = hit call of the paper (q ≤ 0.05, log2 ratio ≤ -1)
Conditions in all cases: compound concentration: 200 uM; treatment time: 3 h
[1] = target: T1, OTUD6B (UniProt Q8N6M0)
T1 sequence (whole entry): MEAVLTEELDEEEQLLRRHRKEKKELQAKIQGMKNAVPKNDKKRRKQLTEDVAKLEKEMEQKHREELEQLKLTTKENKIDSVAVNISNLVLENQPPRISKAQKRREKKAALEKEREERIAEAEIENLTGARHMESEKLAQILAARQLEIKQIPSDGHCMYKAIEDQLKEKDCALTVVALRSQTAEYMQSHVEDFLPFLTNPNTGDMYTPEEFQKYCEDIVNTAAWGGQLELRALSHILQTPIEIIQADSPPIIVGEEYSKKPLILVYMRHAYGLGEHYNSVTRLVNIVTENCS
Method in brief: (§1)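 HEK293T lysate, 495 µg per sample in Tris/CHAPS/IGEPAL buffer with protease inhibitors, was treated in triplicate with fragment at 200 µM or vehicle for 3 h and then with Biotin-Ahx-Ub-VS at 0.5 µM final for 1 h. Labelled DUBs were NeutrAvidin-enriched, digested with LysC and trypsin, and run by diaPASEF LC-MS/MS. Spectronaut label-free quantities were global-median-normalised, and values are average log2 fragment/vehicle ratios by unpaired t-test on proteins with ≥2 unique peptides.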

[2] = target: T2, OTUD7B (UniProt Q6GQQ9)
T2 sequence (whole entry): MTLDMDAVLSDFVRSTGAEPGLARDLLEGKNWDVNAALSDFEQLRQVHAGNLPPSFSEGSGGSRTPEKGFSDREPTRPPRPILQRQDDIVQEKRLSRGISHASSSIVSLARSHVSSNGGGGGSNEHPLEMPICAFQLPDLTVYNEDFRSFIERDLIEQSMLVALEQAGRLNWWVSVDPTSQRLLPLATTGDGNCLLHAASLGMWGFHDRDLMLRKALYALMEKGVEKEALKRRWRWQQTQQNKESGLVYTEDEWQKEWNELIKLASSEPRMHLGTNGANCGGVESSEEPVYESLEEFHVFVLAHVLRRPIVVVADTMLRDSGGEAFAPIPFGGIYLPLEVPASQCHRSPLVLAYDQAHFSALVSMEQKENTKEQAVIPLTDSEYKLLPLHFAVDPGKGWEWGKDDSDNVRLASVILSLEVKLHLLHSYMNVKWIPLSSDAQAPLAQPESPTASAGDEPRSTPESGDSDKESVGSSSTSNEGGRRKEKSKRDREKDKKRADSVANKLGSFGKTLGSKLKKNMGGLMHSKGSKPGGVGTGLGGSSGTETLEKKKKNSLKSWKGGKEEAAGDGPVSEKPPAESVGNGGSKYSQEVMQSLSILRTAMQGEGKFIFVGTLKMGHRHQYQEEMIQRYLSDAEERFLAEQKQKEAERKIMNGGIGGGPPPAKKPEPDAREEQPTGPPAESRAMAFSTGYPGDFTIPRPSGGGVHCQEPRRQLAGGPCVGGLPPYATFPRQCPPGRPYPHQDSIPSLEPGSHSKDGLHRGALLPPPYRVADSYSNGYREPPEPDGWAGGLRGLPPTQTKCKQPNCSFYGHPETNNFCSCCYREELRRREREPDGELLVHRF
Method in brief: as §1

[3] = target: PRPF8 (UniProt Q6P2Q9)
Method in brief: as §1

[4] = target: T3, PSMD7 (UniProt P51665)
T3 sequence (whole entry): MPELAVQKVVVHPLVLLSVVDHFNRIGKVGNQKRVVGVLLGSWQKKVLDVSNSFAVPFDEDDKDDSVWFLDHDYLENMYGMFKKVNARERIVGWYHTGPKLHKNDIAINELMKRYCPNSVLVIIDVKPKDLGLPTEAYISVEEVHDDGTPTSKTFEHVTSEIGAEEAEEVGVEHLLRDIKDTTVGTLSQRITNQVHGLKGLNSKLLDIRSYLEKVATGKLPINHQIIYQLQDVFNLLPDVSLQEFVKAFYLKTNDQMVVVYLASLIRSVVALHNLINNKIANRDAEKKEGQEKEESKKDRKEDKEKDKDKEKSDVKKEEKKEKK
Method in brief: as §1

[5] = target: UCHL1 (UniProt P09936)
Method in brief: as §1

[6] = target: T4, UCHL3 (UniProt P15374)
T4 sequence (whole entry): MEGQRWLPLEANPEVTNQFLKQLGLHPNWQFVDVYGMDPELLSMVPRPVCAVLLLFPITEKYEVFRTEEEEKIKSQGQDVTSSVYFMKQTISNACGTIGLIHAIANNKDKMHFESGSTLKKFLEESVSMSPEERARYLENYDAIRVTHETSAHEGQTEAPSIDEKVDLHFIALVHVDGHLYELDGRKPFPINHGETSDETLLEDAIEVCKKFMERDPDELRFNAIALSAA
Method in brief: as §1

[7] = target: T5, UCHL5 (UniProt Q9Y5K5)
T5 sequence (whole entry): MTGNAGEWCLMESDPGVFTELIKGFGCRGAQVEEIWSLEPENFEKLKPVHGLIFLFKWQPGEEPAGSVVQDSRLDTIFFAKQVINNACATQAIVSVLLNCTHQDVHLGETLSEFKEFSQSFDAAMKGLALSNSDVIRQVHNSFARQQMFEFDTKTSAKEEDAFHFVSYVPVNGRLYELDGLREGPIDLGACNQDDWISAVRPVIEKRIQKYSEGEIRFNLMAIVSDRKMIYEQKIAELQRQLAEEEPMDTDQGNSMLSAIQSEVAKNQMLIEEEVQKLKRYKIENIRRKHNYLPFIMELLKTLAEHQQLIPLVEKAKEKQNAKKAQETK
Method in brief: as §1

[8] = target: USP10 (UniProt Q14694)
Method in brief: as §1

[9] = target: T6, USP15 (UniProt Q9Y4E8)
T6 sequence (whole entry): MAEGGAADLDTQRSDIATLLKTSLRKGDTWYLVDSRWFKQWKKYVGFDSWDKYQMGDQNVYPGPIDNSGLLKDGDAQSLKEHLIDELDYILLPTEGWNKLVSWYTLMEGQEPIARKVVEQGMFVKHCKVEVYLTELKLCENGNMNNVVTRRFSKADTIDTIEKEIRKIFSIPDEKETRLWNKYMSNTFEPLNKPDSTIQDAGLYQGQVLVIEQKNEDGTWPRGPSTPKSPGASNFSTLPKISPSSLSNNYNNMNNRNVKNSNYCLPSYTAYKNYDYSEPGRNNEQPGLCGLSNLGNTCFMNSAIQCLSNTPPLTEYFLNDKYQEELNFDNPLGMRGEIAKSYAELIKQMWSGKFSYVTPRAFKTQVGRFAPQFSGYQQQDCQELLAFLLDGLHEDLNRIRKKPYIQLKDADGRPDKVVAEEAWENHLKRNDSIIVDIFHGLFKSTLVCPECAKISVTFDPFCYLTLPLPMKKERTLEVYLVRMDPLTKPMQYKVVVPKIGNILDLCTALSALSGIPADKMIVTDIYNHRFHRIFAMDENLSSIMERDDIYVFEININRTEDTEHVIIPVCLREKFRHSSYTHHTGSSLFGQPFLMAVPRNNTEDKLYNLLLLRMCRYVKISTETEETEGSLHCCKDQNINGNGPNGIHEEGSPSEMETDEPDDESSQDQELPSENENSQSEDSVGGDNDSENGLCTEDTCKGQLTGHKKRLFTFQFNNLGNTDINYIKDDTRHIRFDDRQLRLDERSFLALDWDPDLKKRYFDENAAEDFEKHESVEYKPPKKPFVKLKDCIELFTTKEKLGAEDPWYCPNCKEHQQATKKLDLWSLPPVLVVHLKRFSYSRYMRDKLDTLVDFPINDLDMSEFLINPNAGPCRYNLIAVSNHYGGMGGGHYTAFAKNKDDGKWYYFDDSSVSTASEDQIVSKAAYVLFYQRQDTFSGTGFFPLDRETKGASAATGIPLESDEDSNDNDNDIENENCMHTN
Method in brief: as §1

[10] = target: USP16 (UniProt Q9Y5T5)
Method in brief: as §1

Measured: log2 ratio of Biotin-Ahx-Ub-VS probe labelling

USP16, sequence (Q9Y5T5 whole entry, looked up): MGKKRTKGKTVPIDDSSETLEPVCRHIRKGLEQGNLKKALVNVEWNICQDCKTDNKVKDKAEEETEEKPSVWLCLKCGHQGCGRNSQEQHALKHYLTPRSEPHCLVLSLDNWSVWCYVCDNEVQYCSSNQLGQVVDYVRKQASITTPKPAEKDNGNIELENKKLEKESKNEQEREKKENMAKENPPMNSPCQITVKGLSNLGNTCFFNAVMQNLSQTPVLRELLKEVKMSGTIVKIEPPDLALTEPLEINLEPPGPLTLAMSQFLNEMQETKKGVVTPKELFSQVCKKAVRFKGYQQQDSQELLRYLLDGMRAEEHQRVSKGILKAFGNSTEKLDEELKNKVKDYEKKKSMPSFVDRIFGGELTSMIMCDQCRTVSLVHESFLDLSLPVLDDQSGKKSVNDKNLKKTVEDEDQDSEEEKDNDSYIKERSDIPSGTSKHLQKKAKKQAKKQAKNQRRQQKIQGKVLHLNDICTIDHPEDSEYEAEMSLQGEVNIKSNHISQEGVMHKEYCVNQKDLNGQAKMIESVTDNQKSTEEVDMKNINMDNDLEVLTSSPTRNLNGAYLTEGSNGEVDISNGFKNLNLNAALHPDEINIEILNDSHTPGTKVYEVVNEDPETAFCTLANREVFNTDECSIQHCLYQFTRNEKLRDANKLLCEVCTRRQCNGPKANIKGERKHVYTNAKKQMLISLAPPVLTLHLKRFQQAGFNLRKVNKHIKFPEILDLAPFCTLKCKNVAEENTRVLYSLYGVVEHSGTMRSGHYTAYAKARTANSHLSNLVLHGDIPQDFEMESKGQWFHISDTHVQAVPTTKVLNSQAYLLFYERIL
UCHL1, sequence (P09936 whole entry, looked up): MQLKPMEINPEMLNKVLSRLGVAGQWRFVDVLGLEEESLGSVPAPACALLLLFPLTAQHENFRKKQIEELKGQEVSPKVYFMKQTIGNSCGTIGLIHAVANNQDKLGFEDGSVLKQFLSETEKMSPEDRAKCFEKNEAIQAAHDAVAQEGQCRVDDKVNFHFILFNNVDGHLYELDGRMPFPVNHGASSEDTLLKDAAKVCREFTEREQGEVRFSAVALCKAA
USP10, sequence (Q14694 whole entry): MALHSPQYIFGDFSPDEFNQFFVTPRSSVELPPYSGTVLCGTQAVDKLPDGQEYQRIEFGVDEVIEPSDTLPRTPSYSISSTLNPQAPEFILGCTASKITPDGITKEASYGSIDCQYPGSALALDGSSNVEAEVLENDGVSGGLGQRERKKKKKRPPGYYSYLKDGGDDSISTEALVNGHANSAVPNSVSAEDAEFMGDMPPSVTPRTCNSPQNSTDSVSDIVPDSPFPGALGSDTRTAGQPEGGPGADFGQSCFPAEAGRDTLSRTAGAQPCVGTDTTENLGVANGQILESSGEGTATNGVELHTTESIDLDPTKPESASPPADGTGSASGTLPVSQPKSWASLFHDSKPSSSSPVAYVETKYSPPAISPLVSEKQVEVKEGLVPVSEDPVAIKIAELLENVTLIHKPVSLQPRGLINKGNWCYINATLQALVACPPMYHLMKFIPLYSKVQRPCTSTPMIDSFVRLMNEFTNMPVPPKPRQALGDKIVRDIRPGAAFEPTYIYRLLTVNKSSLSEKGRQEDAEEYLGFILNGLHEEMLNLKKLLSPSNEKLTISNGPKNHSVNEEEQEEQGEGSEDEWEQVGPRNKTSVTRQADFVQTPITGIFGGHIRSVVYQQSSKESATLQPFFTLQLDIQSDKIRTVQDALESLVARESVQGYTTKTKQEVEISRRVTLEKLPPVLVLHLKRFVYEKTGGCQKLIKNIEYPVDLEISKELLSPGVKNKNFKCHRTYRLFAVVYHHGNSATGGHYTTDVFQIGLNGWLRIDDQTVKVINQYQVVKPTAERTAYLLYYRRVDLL

O=C(CCl)N(C1CCCC1)C1CCS(=O)(=O)C1 (stereo not given)
inactive: [1] -0.0743 | [2] -0.147 | [3] 0.17 | [4] 0.00755 | [6] 0.248 | [7] -0.176 | [8] -0.0694 | [9] -0.235 | [10] -0.121
active: [5] -1.47
